In PubChem BioAssay (NCATS) one finds parasite growth, % of DMSO control data, which are given here for 40 molecules.

The structures appear in SMILES notation.

The nature of this test: qHTS profiling of the MIPE4 collection as inhibitors of Plasmodium falciparum (3D7) proliferation (AID 743344).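 Further: scaled between DMSO vehicle wells and 0.29 µM artemisinin as full inhibition.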 Conditions: P. falciparum 3D7 in erythrocytes, SYBR Green DNA fluorescence, 72 h; at 28.5 µM unless noted. From the text: Plasmodium falciparum is a virulent malarial parasite that kills 1-2 million people worldwide each year. Transmitted by mosquitoes, the sporozoite form of the parasite enters the blood stream to infect hepatocytes, where they become merozoites that infect red blood cells (erythrocytes). Within erythrocytes, merozoites begin a […] cycle of growth and division, after which the parasite is released to infect new red blood cells. Gametocytes, which form within erythrocytes as well, circulate in the bloodstream and are ingested by the mosquito, thereby completing the life cycle. To profile malarial isolates for differential chemical responses and to identify inhibitors of malarial growth, an assay that measures P. falciparum growth and replication within erythrocytes was employed. This assay uses a DNA binding fluorescent dye (SYBR Green) to detect parasite DNA following cell lysis. Because mature erythrocytes lack DNA, only Plasmodium-derived DNA is detected.
The SYBR Green viability assay was adapted from a method described previously (Plouffe et al., 2008). For screening 3 ul culture medium was dispensed into 1536 well black clear bottom plates (Aurora Biotechnologies) using a Multidrop Combi (Thermo Fisher Scientific Inc.), 23 nL compounds in DMSO were added by a pin tool (Kalypsys), and 5 ul of erythrocytes infected with P. falciparum (0.3% parasitemia, 2.5% hematocrit final concentration) were added. The plates were incubated at 37 C in a humidified incubator in 5% CO2 for 72 h, and 2 ul lysis buffer (20 mM Tris HCl, 10 mM EDTA, 0.16% saponin, 1.6% triton X, 10X SYBR Green I supplied as 10,000X […] by Invitrogen) was added to each well. The plates were mixed for 25 sec with gentle shaking and incubated overnight at room temperature in the dark. The following morning, fluorescence intensity at 485(14) nm excitation and 535(25) nm emission wavelengths was measured on an EnVision (Perkin Elmer) plate reader. Plate reads were normalized relative to the control inhibitor (0.29 uM artemisinin) and vehicle (DMSO) wells present on each plate and then corrected by an algorithm using vehicle-only control plates at the beginning and end of the compound plate stack.
Molecule `O=C(C=Cc1ccc(O)cc1)c1ccc(O)cc1O` came in with a parasite growth, % of DMSO control of 19.6%.

On to `CC=C1C2C=C(C)CC1(N)c1ccc(=O)[nH]c1C2` (stereo not given), for which the parasite growth, % of DMSO control amounted to 100%.

`CCCCC[C@H](O)C=C[C@H]1[C@H](O)CC(=O)[C@H]1CCCCCCC(=O)O` came in with a parasite growth, % of DMSO control of 71.4%.

The molecule `Cc1ccc(C(=O)N(CCCN)[C@@H](c2oc3cc(Cl)ccc3c(=O)c2Cc2ccccc2)C(C)C)cc1` showed a parasite growth, % of DMSO control of 4.68%.

As to `COC1CCC(C(=O)c2ccc3nc4c(cc3c2)CCCO4)CC1` (stereo not given), the parasite growth, % of DMSO control came out at 21.8%.

`CN(C)CCN(C)C(=O)c1ccc(NC(=O)Nc2ccc(-c3nc(N4CCOCC4)c4ccn(CC(F)(F)F)c4n3)cc2)cc1` gave a parasite growth, % of DMSO control of 5.47%.

The molecule `COc1cc2c(cc1OC)CC(=O)N(CCCN(C)C[C@H]1Cc3cc(OC)c(OC)cc31)CC2` registered a parasite growth, % of DMSO control of 92%.

Consider `CC(C)(C)c1[nH]cnc1C=c1[nH]c(=O)c(=Cc2ccccc2)[nH]c1=O`, for which the parasite growth, % of DMSO control came out at 20.3% [at 57.5 µM].

Regarding `Nc1ncnc2c1c(-c1cccc(OCc3ccccc3)c1)cn2C1CC(CN2CCC2)C1` (stereo not given), the parasite growth, % of DMSO control stood at 31.5%.

Turning to `CCN1CCC(n2cc(CNc3cc(Cl)c4ncc(C#N)c(Nc5ccc(F)c(Cl)c5)c4c3)nn2)CC1`, the parasite growth, % of DMSO control worked out at 12.9%.

Molecule `COC(=O)Nc1ccc(-c2nc(N3CCOCC3)c3cnn(C4CCN(C(=O)OC)CC4)c3n2)cc1` gave a parasite growth, % of DMSO control of 11.1%.

Molecule `Cc1ccc(C2=Nc3ccc(Cl)cc3OC2)cc1` returned a parasite growth, % of DMSO control of 30.3%.

Molecule `CN(C)S(=O)(=O)c1ccc2c(c1)C(=Cc1cc3c([nH]1)CCCC3)C(=O)N2` returned a parasite growth, % of DMSO control of 22.9%.

As for `COc1cc(F)c(C(C)C)cc1-c1ccc(C(F)(F)F)cc1CN1C(=O)O[C@H](c2cc(C(F)(F)F)cc(C(F)(F)F)c2)[C@@H]1C`, the parasite growth, % of DMSO control was 6.82%.

For the molecule `O=C(Nc1ccc(OC(F)(F)F)cc1)c1sccc1NCc1ccnc2ccccc12`, the parasite growth, % of DMSO control stood at 57%.

Molecule `CC1(C)[C@H]2CC[C@]3(C)[C@@H](C(=O)C=C4[C@@H]5C[C@@](C)(C(=O)O)CC[C@]5(C)CC[C@]43C)[C@@]2(C)CC[C@@H]1O` had a parasite growth, % of DMSO control of 93.2%.

The molecule `COC(=O)N1CCN(Cc2cccc(NC(=O)Nc3ccc(C)nc3)c2F)CC1` came in with a parasite growth, % of DMSO control of 20.8%.

Take `O=C(O)c1ccc(O)c2ncc(N3CCOCC3)cc12`: the parasite growth, % of DMSO control is 15.1%.

`COc1ccc(CCC(=O)Nc2nc3ccc(Cl)cc3s2)cc1OC` showed a parasite growth, % of DMSO control of 22.3%.

Regarding `CC=C(C(=CC)c1ccc(O)cc1)c1ccc(O)cc1`, the parasite growth, % of DMSO control amounted to 61.7%.

In turn, `CCCC1OC2C[C@@H]3[C@H]4CCC5=CC(=O)C=C[C@]5(C)[C@H]4C(O)C[C@]3(C)[C@]2(C(=O)CO)O1` (stereo not given in full) yielded a parasite growth, % of DMSO control of 11.7%.

Turning to `Cc1ccc2c(=O)c3cccc(CC(=O)O)c3oc2c1C`, the parasite growth, % of DMSO control was 95.5%.

Regarding `CN[C@@H]1[C@@H](O)[C@@H](O[C@@H]2[C@@H](O)[C@H](O[C@H]3O[C@H](CN)[C@@H](O)[C@H](O)[C@@H]3O)[C@@H](N)C[C@@H]2NC(=O)[C@@H](O)CN)OC[C@]1(C)O`, the parasite growth, % of DMSO control is 94%.

With `COc1cc2nc(-c3cc(F)ccc3O)nc(N[C@@H]3CNC[C@@H]3C(C)(C)O)c2cc1OC`, the parasite growth, % of DMSO control stood at 6.37%.

As for `CN(C(Cc1ccc(OS(=O)(=O)c2cccc3cnccc23)cc1)C(=O)N1CCN(c2ccccc2)CC1)S(=O)(=O)c1cccc2cnccc12` (stereo not given), the parasite growth, % of DMSO control worked out at 6.17%.

Regarding `CCC(c1ccc(O)cc1)C(CC)c1ccc(O)cc1` (stereo not given), the parasite growth, % of DMSO control came out at 84.9%.

`O=C(CO)N1CCC(c2[nH]nc(-c3ccc(Cl)cc3)c2-c2ccncn2)CC1` registered a parasite growth, % of DMSO control of 25.8%.

Molecule `CN(C)N=Nc1nc[nH]c1C(N)=O` registered a parasite growth, % of DMSO control of 86.1%.

Take `Cc1cnc(CNC(=O)c2c(=O)c3ccc(N4CCCN(C)CC4)nc3n3c2sc2ccccc23)cn1`: the parasite growth, % of DMSO control amounted to 6.1% [at 9.64 µM].

`CNC1CCC(N(Cc2cccc(-c3ccncc3)c2)C(=O)c2sc3ccccc3c2Cl)CC1` (stereo not given) displayed a parasite growth, % of DMSO control of 4.86%.

`CC1=C[C@@H]2[C@@H]([C@@H](O)C[C@@]3(C)[C@H]2C[C@@H](C)[C@]3(O)C(=O)CO)[C@@]2(C)Cc3cnn(-c4ccccc4)c3C=C12` showed a parasite growth, % of DMSO control of 33.4%.

In the case of `C[C@H]1O[C@@H](n2cc(F)c(=O)[nH]c2=O)[C@H](O)[C@H]1O`, the parasite growth, % of DMSO control was found to be 22.6%.

`CCOC(=O)[C@H]1O[C@H]1C(=O)N[C@@H](CC(C)C)C(=O)NCCC(C)C` showed a parasite growth, % of DMSO control of 15.6%.

`COc1ccc2ccc(=O)oc2c1CC=C(C)C`: the parasite growth, % of DMSO control is 94.2%.

In the case of `Nc1[nH]nc2nnc(-c3c(-c4ccccc4)nn4ccccc34)cc12`, the parasite growth, % of DMSO control was found to be 25%.

`COc1ccc(-c2cc(=O)c3c(O)cc(O[C@@H]4O[C@H](CO[C@@H]5O[C@@H](C)[C@H](O)[C@@H](O)[C@@H]5O)[C@@H](O)[C@H](O)[C@@H]4O)cc3o2)cc1O` showed a parasite growth, % of DMSO control of 30.1%.

Regarding `CCC(=C(c1ccc(O)cc1)c1ccc(OCCNC)cc1)c1ccccc1`, the parasite growth, % of DMSO control worked out at 5.26%.

On to `Cc1nc2c([nH]1)CCN(C(=O)c1ccc(NC(=O)c3ccccc3-c3ccccc3)cc1)c1ccccc1-2`, for which the parasite growth, % of DMSO control is 5.23%.

With `COc1cc2c(cc1OC)[C@@H]1Cc3ccc(OC)c(OC)c3CN1CC2`, the parasite growth, % of DMSO control is 25.7%.

The molecule `COc1ccc(Cn2ccc3ccc(C(=O)NO)cc32)cc1` registered a parasite growth, % of DMSO control of 4.8%.
